Assay outcomes: PubChem, National Center for Advancing Translational Sciences (NCATS)
GALC G270D act: raises human GALC G270D mutant activity in cells; P54803; 45,000 tested, 0.1% active; 145M-Twi-hGALC-G270D cells (Twitcher mouse brain line with human GALC G270D), HMU-beta-Gal fluorescence, 48 h; AID 1159614; Potency, µM (doses to about 57.5 µM), most hits filed as activators; note: nearly all actives have a fitted effect of over 65% in size
Target sequence (P54803 whole entry G286D): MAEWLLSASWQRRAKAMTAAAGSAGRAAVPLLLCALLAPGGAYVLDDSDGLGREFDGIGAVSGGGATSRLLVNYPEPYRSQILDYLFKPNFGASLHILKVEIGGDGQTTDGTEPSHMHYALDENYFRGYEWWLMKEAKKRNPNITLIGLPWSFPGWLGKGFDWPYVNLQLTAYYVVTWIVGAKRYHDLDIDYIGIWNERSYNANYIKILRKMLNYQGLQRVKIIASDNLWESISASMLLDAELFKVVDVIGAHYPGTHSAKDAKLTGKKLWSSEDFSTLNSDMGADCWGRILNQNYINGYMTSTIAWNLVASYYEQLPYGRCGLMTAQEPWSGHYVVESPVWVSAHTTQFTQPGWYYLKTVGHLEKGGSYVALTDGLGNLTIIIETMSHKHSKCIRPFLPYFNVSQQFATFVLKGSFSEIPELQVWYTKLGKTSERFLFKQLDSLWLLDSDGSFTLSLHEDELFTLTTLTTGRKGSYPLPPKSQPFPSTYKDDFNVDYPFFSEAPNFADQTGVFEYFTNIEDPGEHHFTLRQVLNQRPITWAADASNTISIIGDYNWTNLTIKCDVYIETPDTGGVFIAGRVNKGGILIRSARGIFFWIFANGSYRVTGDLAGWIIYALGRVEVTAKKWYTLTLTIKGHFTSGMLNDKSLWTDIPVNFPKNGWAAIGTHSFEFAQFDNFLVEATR
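Fluorescence readout: HMU-β-gal cleavage by mutant GALC (0.1 mM final, citrate/phosphate pH 5.2 with 1 mg/mL taurocholate), stopped with carbonate/bicarbonate plus Triton X-100. Cells: murine Twitcher 145M-Twi expressing human G270D GALC; qHTS for activators.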
HTT-AS promoter: HTT-AS promoter activation; HEK293 HTT-AS promoter firefly luciferase reporter, 24 h; response scale: percent change from vehicle, -100% = no light; Potency, µM (series often up to 57.5 µM), most hits filed as activators; 48,000 tested, 0.24% active; note: nearly all actives have a fitted effect of over 55% in size
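HEK293 cells carrying firefly luciferase reporters were seeded at 2,500 per well in Opti-MEM and cultured for 24 h. They were then treated with compounds at up to 57.5 uM final for 24 h at 37 degrees C before Dual-Glo luminescence readout.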
HTT promoter inh: HTT promoter inhibition; HEK293 HTT promoter firefly luciferase reporter, 24 h; 48,000 tested, 0.93% active; Potency, µM (doses to about 57.5 µM), most hits filed as inhibitors; AID 1508623; note: nearly all actives have a fitted effect of over 50% in size
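Luminescence was read after Dual-Glo reagent and a 10 min room-temperature incubation. Values were normalized to vehicle (0% activity) and zero RLU (-100% activity). Reporter HEK293 cells had been exposed to compounds (up to 57.5 uM final) for 24 h.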
A number is an active result; . = inactive; ? = inconclusive; / = no result given; [ ] = another dose, or the depositor's remark. The list is not random: actives were taken first. Their share in the collection is about 1.3%. Calls come from the whole dose curve; as a rule, active = well fitted curve in the direction sought with a large enough effect; inconclusive = small, poorly fitted or top-dose-only effect, or another doubt; inactive = no such curve, though single readings can be large; an effect the other way counts as inactive or inconclusive.

SMILES | GALC G270D act | HTT-AS promoter | HTT promoter inh
Cc1ccc(NC(=O)c2cnc3cc(C)ccn3c2=O)c(C)c1 | . | 3.5µM | .
Cc1cccn2c(=O)c3cc(C(=O)NCC(C)C)sc3nc12 | 3.98µM | . | .
NC(=O)Nc1cc(-c2ccc(CN3CCOCC3)cc2)sc1C(N)=O | / | 21.7µM | .
COc1ccc(CC2=NN3C([C@@H](CCc4ccccc4)[C@@H](C)O)=NC(C)C3C(=O)N2)cc1OC (stereo not given in full) | / | 7.7µM | .
Cn1c(SCc2ccc(F)cc2)nc2ccc(C(=O)NCc3ccc(F)cc3)cc21 | . | . | 25.1µM
Cc1ccc2ncc(C(=O)Nc3cccc(C(F)(F)F)c3)c(=O)n2c1 | . | . | .
CCOC(=O)c1ccc(N2C(=O)c3n[nH]c(-c4cccs4)c3C2c2ccc(C(C)C)cc2)cc1 (stereo not given) | . | . | 25µM
CC(C)NC(=O)c1ccc(C=O)cc1 | . | ? | .
COc1cccc(CNS(=O)(=O)c2ccc(N3CCCCS3(=O)=O)cc2)c1 | . | . | 15.8µM
COC(=O)Cc1c(C)c2ccc3c(c2oc1=O)CN(Cc1ccc(Cl)cc1)CO3 | 25µM | . | .
Cc1ccc(-c2noc(-c3cccnc3NCc3ccco3)n2)cc1 | . | ? | .
COC(=O)[C@H](CCCN=C(N)N)NS(=O)(=O)c1ccc(C)cc1 | / | . | .
CC1CCN(c2cc(N3CCN(C)CC3)ccc2NC(=O)c2cc(C#N)c[nH]2)CC1 | / | . | .
O=Cc1ccc(O)c(O)c1O | . | . | .
Cc1cc(C)c(NC(=O)CN(C)S(=O)(=O)c2ccc3c(c2)CCC(=O)N3)c(C)c1 | . | . | .
Cc1ccc(NC(=O)Nc2cc(C(F)(F)F)ccc2F)cc1Nc1ccc2c(c1)NC(=O)C2=Cc1ccc[nH]1 | / | . | ?
O=C(CC12CC3CC(CC(C3)C1)C2)Nc1cccc2nc(NCCNCCO)ccc12 | / | . | .
CC(C)=CCCC(C)=CCCC(C)=CCSc1ccccc1C(=O)O | / | . | ?
CCOc1ccc(CCNC(=O)CCCn2c(=O)c3cccn3c3ccccc32)cc1 | . | . | .
CCOC(=O)c1ccc(N2C(=O)c3n[nH]c(-c4cccs4)c3C2c2ccc(CC)cc2)cc1 (stereo not given) | . | . | 20µM
Cc1cccc(N2CCN(S(=O)(=O)c3csc(C(N)=O)c3)CC2)c1C | . | . | 14.1µM
CC(C)C[C@H](NC(=O)c1cc2ccccc2s1)C(=O)N1CCN(C(=O)[C@H](CO)NS(=O)(=O)c2ccc(Cl)cc2Cl)CC1 | / | . | .
COc1cc(N2CCC(N3CCN(C)CC3)CC2)ccc1Nc1ncc(Cl)c(Nc2ccccc2S(=O)(=O)C(C)C)n1 | / | . | ?
CC(=O)NCCC(=O)N[C@@H](CCC(N)=O)C(=O)N[C@@H](CO)C(=O)N[C@@H](CCC(N)=O)C(=O)N[C@@H](CCC(N)=O)C(=O)N[C@H](C(=O)N[C@@H](Cc1ccccc1)C(=O)N[C@]1(C)CCCCCCC=CCCC[C@@](C)(C(=O)N[C@@H](CCC(N)=O)C(=O)N[C@@H](CC(N)=O)C(N)=O)NC(=O)[C@H](CC(C)C)NC(=O)[C@H](CC(C)C)NC(=O)[C@@H](CCCNC(=N)N)NC(=O)[C@H](Cc2c[nH]c3ccccc23)NC(=O)[C@H](CC(C)C)NC(=O)[C@H](CC(N)=O)NC1=O)[C@H](C)O | / | . | .
CNC(=O)c1cc(Oc2ccc(NC(=O)Nc3ccc(Cl)c(C(F)(F)F)c3)c(F)c2)ccn1 | / | . | ?
SMILES | GALC G270D act | HTT-AS promoter | HTT promoter inh
CCc1cc(C(C)=NOCc2ccc(C3CCCCC3)c(C(F)(F)F)c2)ccc1CN1CC(C(=O)O)C1 | / | . | .
Cc1c[nH]c(C=C2C(=O)Nc3ccccc32)c1CCC(=O)O | / | . | .
CCNC(=O)Nc1ccc(-c2nc3c(c(N4CCOC[C@H]4C)n2)CCN(C2COC2)C3)cc1 | / | . | ?
COC(=O)c1ccc(NC(=O)n2ncc3c(C)cccc32)cc1 | . | ? | .
Cc1ccc(-c2cc(NC(=O)COc3ccc(Cl)c(C)c3)on2)cc1 | . | . | .
CC1(C)CC(O)CC(C)(C)N1[O] | / | . | .
CCS(=O)(=O)N1CC(CC#N)(n2cc(-c3ncnc4[nH]ccc34)cn2)C1 | / | ? | .
CCCN(CCC)C(=O)c1cc2c(=O)n3cccc(C)c3nc2s1 | 20µM | . | .
Cc1ccccc1NC(=O)c1ccc2[nH]c(C)c(C)c2c1 | . | ? | .
CCOc1ccc(CCNC(=O)CCCc2cc(-c3ccc(OCC)cc3)on2)cc1 | . | . | 0.32µM
CC(C)(C)[C@H](NC(=O)c1ccc(N)c(Cl)c1)C(=O)N1CCC[C@@H]1C(=O)N[C@H](C#N)CC(=O)O | / | .[6 µM] | .[6.01 µM]
Cc1ccc(Cl)cc1-n1ncc2c(N3CCN(Cc4ccccc4)CC3)ncnc21 | . | . | 12.6µM
Cc1ccccc1C(C(=O)NC1CCCCC1)N(C(=O)CNc1ccc(C#N)cc1)c1cccc(F)c1 (stereo not given) | / | . | .
COc1ccc(C(=O)/C=C/c2cn(CC(O)CN(CC(C)C)CC(C)C)c3ccccc23)cc1 (stereo not given) | 22µM | . | ?
CCCCN(C)CC(O)Cn1cc(/C=C/C(=O)c2ccc(C)cc2)c2ccccc21 (stereo not given) | . | . | ?
Cc1ccc(-n2[nH]c(C)c(N=Nc3cccc(-c4cccc(C(=O)O)c4)c3O)c2=O)cc1C | . | . | .
CC1CCc2nc3ncn(Cc4ccc(Cl)cc4)c(=O)c3cc2C1 (stereo not given) | . | 3.2µM | .
Cn1c(SCc2ccc(F)cc2)nc2ccc(C(=O)NCc3ccc(Cl)cc3)cc21 | . | . | ?
COc1cc(C2NC(=O)c3c(sc4c3CCN(C)C4)N2)cc(Br)c1OC(=O)c1ccc(C)cc1 (stereo not given) | 22µM | . | .
CN(c1ncccc1CNc1nc(Nc2ccc3c(c2)CC(=O)N3)ncc1C(F)(F)F)S(C)(=O)=O | / | . | ?
NC1CCC(Nc2nc(Nc3ccc(C(=O)N4CCCCC4)cc3)c3ncn(-c4cccc(F)c4)c3n2)CC1 (stereo not given) | / | ? | .
CCC(C(=O)NCCc1ccc(SC)cc1)n1nc(C)c2c(C)n(-c3ccc(C)cc3)nc2c1=O (stereo not given) | . | . | 35.5µM
COc1cccc(NC(=O)CSc2nnc(-c3cccc(OC)c3)o2)c1 | . | 14.1µM | .
NC(=O)c1cc(S(=O)(=O)N2CCN(c3ccc(F)cc3)CC2)cs1 | . | . | ?
Cc1ccc(CNC(=O)c2ccc3nc(SCc4ccc(F)cc4)[nH]c3c2)cc1 | . | . | 22.4µM
SMILES | GALC G270D act | HTT-AS promoter | HTT promoter inh
CCc1ccc(NC(=O)c2cc(-c3cccs3)on2)cc1 | . | ? | .
NS(=O)(=O)OC[C@@H]1C[C@@H](n2ccc3c(N[C@H]4CCc5ccccc54)ncnc32)C[C@H]1O | / | . | .
CC(=O)Nc1nc(C)c(-c2ccc(Cl)c(S(=O)(=O)NCCO)c2)s1 | / | . | ?
Cc1ccc(CNC(=O)c2ccc3nc(N4CCCCC4)sc3c2)cc1 | . | . | ?
CCCN(CCC)CC(O)Cn1cc(/C=C/C(=O)c2ccc(Br)cc2)c2ccccc21 (stereo not given) | ? | . | .
COc1ccc(-c2noc(N3CCC(C(=O)N(C)c4cc(Cl)ccc4OC)CC3)n2)cc1 | . | . | ?
N#Cc1c(-n2ncnc2-c2ccccc2Cl)sc2c1CCCCC2 | . | . | ?
CC(C=CC(=O)NO)=C[C@@H](C)C(=O)c1ccc(N(C)C)cc1 | / | . | .
CCCCN(C)CC(O)Cn1cc(/C=C/C(=O)c2ccc(OC)c(OC)c2)c2ccccc21 (stereo not given) | 32µM | . | .
CCCCN(CCCC)C(=O)c1cc2c(=O)n3cccc(C)c3nc2s1 | . | . | .
C[C@@]1(c2cc(-c3cncnc3)c(F)cc2F)CCSC(N)=N1 | / | . | ?
COc1cccc(-c2cn3ncsc3n2)c1 | . | 2.51µM | .
